Assay outcomes deposited in PubChem by National Center for Advancing Translational Sciences (NCATS).
Rab9 prom act: activates the Rab9 promoter; Huh7 Rab9 promoter-luciferase reporter, luminescence, 24 h; 320,000 compounds, 2.8% hits; AID 485297; Potency, µM (titrated, usually from 9.22 µM), for inactives: top-dose activation, negative = inhibition, hits mostly activators; note: % of control where 0% means no effect; nearly all actives have a fitted effect of over 60% in size
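Luminescence read-out: Huh7 cells stably expressing Rab9-luciferase, treated 24 h with compound at 37 °C, then lysed with luciferase reagent for 10 min at ambient before reading.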
SMN2 splice up: SMN2 splice variant enhancement. HEK293 SMN2-luciferase splicing reporter, luminescence, 30-36 h. Potency, µM (top dose mostly 46.1 µM), without a hit: at the highest dose activity change, positive = activation, hits mostly activators. 210,000 compounds, 2.8% hits; note: % of control where 0% means no effect; nearly all actives have a fitted effect of over 55% in size
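qHTS luciferase splicing reporter: luminescence rises when SMN2 exon 7 is included in transfected HEK293 cells. Compound exposure lasted 30-36 h at 37C, with 4.5 mM final sodium butyrate as control, followed by a ONE-Glo read.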
FLuc counter: firefly luciferase modulation, counter-screen for miR-21 project. P08659. purified FLuc, Km substrates, luminescence inhibition. Potency, µM (doses to about 57.5 µM), for inactives: at the highest dose activity change, negative = inhibition, actives largely listed as inhibitors. 360,000 compounds, 6.9% hits;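 note: plate controls were vehicle for no effect and reference inhibitor for full effect; nearly all actives have a fitted effect of over 55% in size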
Target sequence (P08659 whole entry, looked up): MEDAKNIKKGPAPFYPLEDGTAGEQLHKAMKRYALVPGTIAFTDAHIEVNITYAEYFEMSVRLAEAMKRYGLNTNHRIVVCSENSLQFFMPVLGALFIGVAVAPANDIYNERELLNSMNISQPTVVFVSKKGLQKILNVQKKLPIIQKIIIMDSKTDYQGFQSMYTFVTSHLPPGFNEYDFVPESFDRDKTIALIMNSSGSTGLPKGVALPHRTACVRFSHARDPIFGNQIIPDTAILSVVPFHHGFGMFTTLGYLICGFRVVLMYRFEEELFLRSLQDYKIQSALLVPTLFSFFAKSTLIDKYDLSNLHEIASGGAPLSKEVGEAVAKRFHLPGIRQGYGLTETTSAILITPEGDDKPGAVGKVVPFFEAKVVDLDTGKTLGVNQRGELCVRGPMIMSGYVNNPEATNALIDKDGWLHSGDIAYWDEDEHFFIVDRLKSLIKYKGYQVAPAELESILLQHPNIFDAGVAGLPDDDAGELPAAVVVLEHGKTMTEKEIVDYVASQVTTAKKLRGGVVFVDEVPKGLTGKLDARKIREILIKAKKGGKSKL
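Purified P. pyralis luciferase, 10 nM final, with Km-level 10 uM D-luciferin and 10 uM ATP in 50 mM Tris acetate pH 7.5, 10 mM Mg acetate, 0.01% Tween-20, 0.05% BSA; 6-point qHTS titration about 60 µM downward; luminescence read.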
ELG1 repair inh: ELG1-dependent DNA repair inhibition | HEK293T ELG1-luciferase reporter, luminescence, 16 h; DNA damage induced by 5-fluorouridine | Potency, µM (highest dose often 46.1 µM), for inactives: at the top dose activity change, negative = inhibition, hits mostly inhibitors | 330,000 compounds, 2.3% hits; note: % is set by controls: 0 for no effect and ±100 for the full control effect; nearly all actives have a fitted effect of over 55% in size
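DMSO vehicle served as the neutral condition. Each well held 2,000 cells given 5-fluorouridine plus compound; after 16 hr at 37 °C/5% CO2, ONE-Glo was added and luciferase measured 30 min later.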
NPC1 prom act: NPC1 promoter activation. Potency, µM (series often up to 9.22 µM), for the others: at the top dose activation, usual class: activators. AID 485313. 320,000 compounds, 2.4% hits. Huh7 NPC1 promoter luciferase reporter, 24 h; note: % of control where 0% means no effect; nearly all actives have a fitted effect of over 60% in size
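Readout is luciferase luminescence, reflecting NPC1 promoter activation in stably transfected Huh7 cells after 24 h compound exposure at 37 °C in reduced-serum medium with 10% FBS.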
ELG1 genotox: induces genotoxicity in HEK293T cells with luciferase-tagged ELG1. HEK293T ELG1-luciferase reporter, luminescence, 16 h. Potency, µM (top dose mostly 46 µM), without a hit: at the top dose activity change, positive = activation, hits mostly activators. 330,000 compounds, 1.3% hits. AID 504466; note: % of control where 0% means no effect; nearly all actives have a fitted effect of over 60% in size
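Quantitative HTS format in 1536-well plates. HEK293T ELG1-luciferase reporter cells receive test compound and are incubated 16 hr at 37 °C, 5% CO2; ONE-Glo added, 30 min room temperature, then luminescence read.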
An asterisk follows results filed as active; ? = inconclusive; . = no result given. The list is not random: actives were taken first. Their share in the collection is about 9.3%. Calls come from the whole dose curve; as a rule, active = well fitted curve in the direction sought with a large enough effect; inconclusive = small, poorly fitted or top-dose-only effect, or another doubt; inactive = no such curve, though single readings can be large; an effect the other way counts as inactive or inconclusive. Potency is the fitted concentration of half-maximal effect.

SMILES | Rab9 prom act | SMN2 splice up | FLuc counter | ELG1 repair inh | NPC1 prom act | ELG1 genotox
CCOC(=O)c1cccc(NC(=O)Nc2ccc3c(c2)C(=O)OC3)c1 | 26% | . | -8% | ? | 6% | 18%
COc1cccc(C(=O)Nc2ccc3c(C)cc(=O)oc3c2)c1 | 0.71µM* | . | 1.9µM* | ? | 1.1µM* | 2.3µM*
COc1ccc(C2=NS(=O)(=O)N(C)C(C(=O)Nc3ccc(C)cc3)=C2)cc1 | 1% | . | -16% | -2% | 0% | -1%
COc1ccccc1NC(=S)N(Cc1ccco1)Cc1cc2cc(C)c(C)cc2[nH]c1=O | -20% | -25% | 7% | ? | -21% | 7%
COc1ccc(CNC(=O)C2CCCN(S(=O)(=O)c3cccc4nsnc34)C2)cc1 (configuration not stated) | 0% | -23% | 3% | -2% | -4% | -5%
CCOc1ccc(CNC(=O)C2CCN(S(=O)(=O)c3cn(C)cn3)CC2)cc1OC | . | . | -4% | . | . | .
CC(C)(C)c1ccc(C(=O)Nc2cccc3ncccc23)cc1 | 5% | . | 13µM* | -17% | -2% | -4%
CCSC1(SCC)N=C(N)C2(C#N)C(c3ccc(OC)c(OC)c3OC)C12C#N (configuration not stated) | -4% | -94% | -7% | 15µM* | 1% | 11%
CC(=O)c1cccc(NC(=O)CN2CCc3cc4c(cc3C2C)OCCCO4)c1 (configuration not stated) | 5% | . | 3% | 12µM* | -1% | -8%
CC(C)(C)c1ccc(NC(=O)CON=C(N)c2ccccc2)cc1 | -2% | . | ? | 10% | -2% | 2%
COC(=O)[C@H](COC(C)(C)C)NC(=O)O[C@@H]1C(=O)c2cc(OC)ccc2O[C@H]1c1cccc(OC)c1 | . | 9% | . | . | . | .
Cc1cccnc1NC(=O)c1ccccc1-c1ccccc1C(=O)Nc1ncccc1C | -1% | 6% | 0% | 18% | 8% | -5%
CC(=O)Nc1ccc(N2CC(C)(C)C2=O)cc1 | -1% | 8% | -15% | 12% | 0% | 0%
CCOc1ccc(N2C(N)=NC(N)=NC2(C)C)cc1 | -6% | -17% | -2% | -27% | -5% | -2%
Cc1ccc(C)c(S(=O)(=O)N2CCN(C(=O)c3ccccc3Cc3ccccc3)CC2)c1 | 1% | . | -1% | ? | -1% | -3%
O=C(NCc1ccc(F)cc1)c1nc(-c2cccs2)no1 | -2% | 9% | -6% | 5% | 0% | 3%
CCC(C)Oc1ccc(C(=O)Nc2ccc(CN3CCOCC3)cc2)cc1 (configuration not stated) | -10% | . | 15µM* | ? | -5% | -2%
CCSc1nnc(NC(=O)Cc2ccc(OC)cc2)s1 | 10% | -6% | 0% | ? | 1% | 0%
O=C(CCN1C(=O)/C(=C/c2ccco2)SC1=S)Nc1ccc(O)cc1C(=O)O | -2% | . | ? | -1% | -1% | 0%
CC1(C)CC(=O)c2c(O)cc(OCC(=O)N3CCN(c4ccccc4)CC3)cc2O1 | 0% | . | 15µM* | -9% | 0% | -6%
COc1ccc(-c2cc3nc(C)cc(N4CC(C)CC(C)C4)n3n2)cc1 (configuration not stated) | 1% | -9% | -15% | ? | 2% | -3%
COc1cc(OC)cc(C(=O)Nc2ccc3nc4n(c(=O)c3c2)CCCCC4)c1 | 3.5µM* | 18µM* | 12µM* | ? | 3.2µM* | ?
Cc1ccc(-c2nnc(SCC(=O)N/N=C/c3c(C)nn(-c4ccccc4)c3C)n2-c2ccccc2)cc1 | 0% | -8% | -2% | ? | 0% | -8%
CCc1ccc(/C=N/NC(=O)c2nnn(-c3nonc3N)c2C(C)C)cc1 | -7% | . | 2.4µM* | 9% | -5% | 5%
COc1ccc2c(c1)CC/C(=C/c1ccncc1)C2=O | -14% | -58% | 13µM* | -24% | -2% | 0%
SMILES | Rab9 prom act | SMN2 splice up | FLuc counter | ELG1 repair inh | NPC1 prom act | ELG1 genotox
O=C(Nc1nc(-c2ccc(Cl)cc2)cs1)C1=COCCO1 | 16% | . | 24µM* | ? | ? | 7%
O=C(Nc1ccccc1F)Nc1ccccc1F | 2.5µM* | 13µM* | 15µM* | ? | ? | 26%
Clc1ccc(-c2cn3cccnc3n2)cc1 | ? | -5% | 11µM* | ? | 27% | 16µM*
CCCCn1c(NC(=O)c2ccccc2Cl)c(C#N)c2nc3ccccc3nc21 | -2% | -37% | 5% | 23µM* | 0% | -10%
Cc1ccc2nc(-c3ccccn3)oc2c1 | 0.63µM* | 7.1µM* | 1.9µM* | ? | 1.6µM* | ?
Cc1ccc(CS(=O)(=O)c2ccc(C(=O)N3CCCCC3)cc2[N+](=O)[O-])cc1 | 2% | -27% | -12% | -23% | 0% | -9%
O=C(Nc1ccc(F)cc1)c1nsc(Cl)c1Cl | 3.2µM* | 11µM* | 4.8µM* | ? | 3.5µM* | ?
COc1ccc(-c2cn3c(n2)sc2cc(C(=O)Nc4ccc(C)c(Cl)c4)ccc23)cc1 | . | . | -16% | . | . | .
CCOc1ccc(CNC(=O)C2Cc3cc(S(=O)(=O)N4CCCCCC4)ccc3N2C(C)=O)cc1 (configuration not stated) | . | 10% | -1% | . | . | .
C(=N\NCc1ccccc1)/c1ccc2nccnc2c1 | 2.5µM* | . | 12µM* | ? | 3.5µM* | ?
Cc1cc(NC(=O)COC(=O)C2CC(=O)N(c3ccc(Cl)cc3)C2)no1 (configuration not stated) | -7% | . | -1% | 9% | 2% | -1%
CN1CCN(C(=O)c2ccc3c(c2)N(C)C(=O)/C(=C/c2cccc(Cl)c2)S3)CC1 | -5% | . | -15% | 1% | 0% | -2%
CN(C)c1ccc(Nc2nc3ccccc3n3nnnc23)cc1 | . | -9% | 6.7µM* | . | . | .
CCCCCN(C(=O)CSc1n[nH]c(-c2ccc(C)cc2)n1)c1c(N)n(CCCC)c(=O)[nH]c1=O | 23% | . | 2.7µM* | ? | 0% | 9%
CCCCC(=O)Nc1ccc2nc(SCC(=O)N3CCCC3)sc2c1 | . | . | -18% | . | . | .
CS(=O)(=O)c1ccc2nc(NC(=O)c3ccc(NS(=O)(=O)c4cccc([N+](=O)[O-])c4)cc3)sc2c1 | 11% | . | 11µM* | 1% | -3% | -1%
CC(C)(C)C1CCc2c(sc3nc(SCC(=O)O)nc(N)c23)C1 (configuration not stated) | 11% | . | 2.4µM* | ? | 18% | ?
CC(C)COC(=O)/C(C#N)=C\c1ccc(-c2ccccc2Cl)o1 | . | -2% | ? | . | . | .
NS(=O)(=O)c1ccc(CCNC(=O)COC(=O)CC(c2ccccc2)c2ccccc2)cc1 | -11% | -35% | -2% | 21µM* | -1% | -9%
